# Screens from PubChem BioAssay.
# ERG-DNA inh: ERG Ets/DNA interaction inhibition; P11308; fluorescence polarization, His-ERG Ets domain / labelled DNA; Potency, µM (top dose mostly 76.9 µM), without a hit: top-dose FP activity, negative = inhibition, actives largely listed as inhibitors; 370,000 compounds, 0.028% hits; AID 624246; active = well fitted inhibition curve with a large enough effect in the polarisation, with a control signal flat; inconclusive = small, poorly fitted or top-dose-only effect, or effect the other way, or a change in a side signal; inactive = no such curve, though single readings can be large or run the other way; the % refers to the polarisation;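 note: polarization taken with two DNA probes labelled with fluorescein and Texas red; potency is the fitted concentration of half-maximal effect; % of control where 0% means no effect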
# Target sequence (P11308 whole entry, looked up, the tested form may be a part): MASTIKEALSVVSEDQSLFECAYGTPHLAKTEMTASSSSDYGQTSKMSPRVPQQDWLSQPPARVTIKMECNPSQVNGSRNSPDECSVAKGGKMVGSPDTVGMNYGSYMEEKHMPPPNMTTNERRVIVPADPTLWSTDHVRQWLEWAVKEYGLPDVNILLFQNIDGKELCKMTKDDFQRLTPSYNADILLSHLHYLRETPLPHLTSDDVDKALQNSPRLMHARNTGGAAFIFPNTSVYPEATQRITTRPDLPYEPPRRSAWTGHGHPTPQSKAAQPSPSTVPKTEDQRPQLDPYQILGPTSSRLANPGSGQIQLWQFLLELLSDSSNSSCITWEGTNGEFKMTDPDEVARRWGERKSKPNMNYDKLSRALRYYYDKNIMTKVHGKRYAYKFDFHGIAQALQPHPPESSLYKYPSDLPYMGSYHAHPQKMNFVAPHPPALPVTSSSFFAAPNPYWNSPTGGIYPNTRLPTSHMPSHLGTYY
#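 His-tagged ERG Ets domain (1 uM in the protein solution; 300mM KCl, 50mM Tris-HCl, 1mM EDTA, 1mM DTT, pH 7.5) received compound, then a probe mix of 5 nM fluorescein-DNA and 100nM Texas-615-DNA. Fluorescence polarization was read for both dyes.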
# D1 potentiator: enhances dopamine response at the human D1 receptor; P21728; HEK293 TREx D1 cells, calcium flux, dopamine EC20 potentiation; potentiation, % at 10 µM; 360,000 compounds, 0.036% hits; AID 504651; in the data active = potentiation above about 30%; note: 0% is about no effect
# D1 ag: human D1 receptor agonism; P21728; HEK293 T-REx D1 cells, calcium flux, agonist mode; activation, % at 2 µM; 360,000 compounds, 1% hits; in the data active = activation above about 30%; note: 0% is about no effect
#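 Agonism was scored from calcium flux recorded over 180 s (1 read/s) after pintool compound addition, following a 10-cycle baseline. Cells were inducible force-coupled HEK293 TREx D1, plated overnight at 30 C and loaded with no-wash calcium dye.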
# D1 antagonist: antagonists of human D1 dopamine receptor. AID 504652. HEK293 TREx D1 cells, calcium flux, dopamine EC80; hits give low values. 360,000 compounds, 3.2% hits. P21728. activity change, negative = inhibition, % at 10 µM; in the data active = activity change below about -30%; note: % is set by controls: 0 for no effect and ±100 for the full control effect
#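 Tetracycline-induced HEK293 T-REx cells with force-coupled D1 receptor were loaded with a no-wash calcium dye. Compound was added after a 10 s baseline and read kinetically for 180 s; EC80 dopamine was then added and calcium flux followed another 180 s.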
# DRD3 agonist: agonists of human D3 dopamine receptor. D3R DiscoveRx beta-arrestin cells, luminescence, 90 min. P35462. AID 652048. max activation, %. 410,000 compounds, 0.58% hits; in the data active = max activation above about 30%; note: 0% is about no effect
#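 Cells at 1500/well, incubated overnight, then treated with pinned compounds (dopamine as control) for 90 min at 37 degrees C. DiscoveRx reagent added for 30 - 60 minutes at room temperature; luminescence read.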
# D3 antag: antagonists of human D3 dopamine receptor | D3R cells, DiscoveRx beta-arrestin luminescence, antagonist mode; hits give low values | max response, negative = inhibition, % | 360,000 compounds, 2.5% hits | AID 652054; in the data active = max response below about -50%; inconclusive = no clear call, values can overlap the other calls; note: % is set by controls: 0 for no effect and ±100 for the full control effect
#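 Cells expressing the human receptor were seeded at 1500 cells/well, incubated overnight at 37 degrees C in 5% CO2, then exposed to library compounds with dopamine controls for 90 minutes at 37 degrees C before luminescent detection.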
# Starred values were filed as active, the others as inactive; ? = inconclusive; . = no result given; ! = repeats disagree. Most compounds without a hit are left out; they make up all but 6.1% or so of the library.
SMILES,ERG-DNA inh,D1 potentiator,D1 ag,D1 antagonist,DRD3 agonist,D3 antag
Cn1c(-c2ccccc2F)cc2onc(-c3ccccc3)c2c1=O,1%,-1,-1,10,-60,-30
CN1/C(=C/C=C/c2n(C)c3cc([N+](=O)[O-])c([N+](=O)[O-])cc3[n+]2C)C(C)(C)c2ccccc21,.,.,.,.,-9,-57*
Cc1ccc(C2C=C(c3ccccc3)Nc3nc(NS(=O)(=O)c4ccccc4)nn32)cc1 (stereo not given),-1%,-3,31*,10,7,.
O=C(NC(=O)N1CCN(c2cccc(Cl)c2)CC1)c1ccccc1,2%,-11,4,-29,-25,-72*
S=C(NCC1CCCO1)N1CCN(c2nc(-c3ccc(Cl)cc3)cs2)CC1 (stereo not given),-17%,-1,1,-30*,1,-18
Cc1ccc(CNc2ncnc3c2cnn3-c2ccccc2)cc1,0%,2,53*,60,8,8
Cc1ccc(/C=C2/NC(=O)N(c3ccccc3)C2=O)o1,-27%,1,4,-5,-2,-22
COc1ccc(N2CCN(S(=O)(=O)c3ccc4c(c3)NC(=O)CS4)CC2)cc1,-4%,7,5,-16,4,5
COc1ccc(C(=O)C2CCCN(Cc3cnc(N4CCCC4)s3)C2)cc1OC (stereo not given),-6%,3,1,16,-4,-7
CCc1ccc(Nc2sc(C(=O)c3ccc(F)cc3)c(N)c2S(=O)(=O)c2ccccc2)cc1,3%,0,14,21,8,.
CC(=O)N1CC(C)Sc2ccc(S(=O)(=O)NCc3ccc(F)cc3)cc21 (stereo not given),-4%,-2,11,-37*,3,9
S=C(Nc1cccnc1)NC1CC2CCC1C2 (stereo not given),6%,-3,18,-34*,14,3
CCOC(=O)c1cnc(-n2nc(C)cc2C)nc1NC(C)c1ccccc1 (stereo not given),-9%,-1,12,7,-9,-59*
CC(=O)Nc1ccc(S(=O)(=O)NCc2ccc(C(=O)NCCN3CCCCCC3)cc2)cc1,-12%,-1,0,10,-17,-53*
CN(C)/C=C\C(=C/C(=O)C(F)(F)F)Nc1ccccc1Oc1ccccc1,2%,0,4,-18,-16,?
Cc1cccc(C)c1NC(=O)CSc1nc2ccccc2c2nc(CCc3c(C)n[nH]c3C)nn12,-2%,0,2,-46*,10,.
O=C1c2ccc(Oc3cccc([N+](=O)[O-])c3)cc2C(=O)N1c1ccccn1,16%,-4,2,-8,-1,-5
C[C@H](CO)N1C[C@H](C)[C@@H](CN(C)S(=O)(=O)c2cccs2)Oc2c(NC(=O)Cc3ccccc3)cccc2C1=O,8%,.,.,.,-19,0
Cc1sc2ncnc(N/N=C/c3ccc(O)cc3)c2c1C,-10%,-6,1,-86*,6,18
COc1ccc(SCCN2CC[C@@H](C(C)(C)C)CCC2=O)cc1,-3%,0,25,.,-16,-18
COc1cccc(CNCC2CCCO2)c1 (stereo not given),1%,-10,2,-3,2,4
CC(=O)Nc1ccc(S(=O)(=O)N2CCN=C2SCc2ccc(C)cc2)cc1,-1%,-3,23,-41*,10,10
Cc1ccccc1CN(C)CC(=O)Nc1cccc(S(=O)(=O)N(C)c2ccccc2)c1,-2%,-12,14,-41*,-15,?
CC(=O)c1cccc(-n2nnnc2SCC(=O)Nc2cccc(NC(=O)c3ccco3)c2)c1,-8%,5,1,-6,0,1
Cc1ccc(CN2CCN(Cc3ccc4c(c3)OCCO4)CC2CCO)cc1 (stereo not given),-17%,-1,7,-4,-20,-55*
SMILES,ERG-DNA inh,D1 potentiator,D1 ag,D1 antagonist,DRD3 agonist,D3 antag
CCOC(=O)c1c(/N=C/c2cc(OC)cc([N+](=O)[O-])c2O)sc(C)c1C,0%,-7,1,-10,-16,-71*
Cc1cc(C(=O)NCc2ccccc2C)c2c(C)nn(-c3cccc(F)c3)c2n1,-2%,-7,4,-46*,25,.
O=[N+]([O-])c1ccc(O)c(Nc2ncnc3ccc(Br)cc23)c1,8%,-2,16,-14,9,10
CCc1ccc(C(=O)NC(=S)NCc2cccnc2)cc1,-7%,-9,3,-35*,-5,3
O=C(CCN1C(=O)S/C(=C\c2cccs2)C1=O)NC1=NCCS1,0%,-1,5,-10,1,39
Cc1cc(C)cc(NC(=O)N2CCCN(c3c(Cl)cncc3Cl)CC2)c1,4%,-4,0,-33*,-2,-17
c1ccc(CN2CCN(c3ncnc4c3cnn4-c3ccccc3)CC2)cc1,0%,-1,-5,1,3,.
O=C(COc1ccccc1Cl)N1CCc2ccccc2C1,-8%,1,2,10,1,-6
COc1ccc(C=C(C(C)=O)C(C)=O)cc1OC,-20%,-3,1,-16,2,-50*
CC(CN1CCCCC1)NC(=O)c1cc(-c2ccccn2)nc2ccc(Cl)cc12 (stereo not given),-2%,4,3,5,-18,-2
Cc1cc(N2CCN(C(=O)Nc3ccccc3C#N)CC2)c2ccccc2n1,12%,-4,3,2,-1,-10
COc1ccc(Cl)cc1NC(=O)CCN1C(=O)C2CC=CCC2C1=O (stereo not given),-6%,-1,3,2,-6,-1
CC(CCc1ccccc1)NC(=O)CN1CCN(Cc2ccc(Cl)cc2)C1=O (stereo not given),-11%,.,9,-15,-1,-9
O=C1/C(=C/c2ccncc2)CCC/C1=C\c1ccncc1,2%,-4,4,-21,-12,-60*
COc1ccc2nc3sc(C(=O)N4CCN(c5ccccc5)CC4)cc3cc2c1,-1%,-1,1,-59*,0,.
COc1ccc(CCNC(=O)Cn2c(=O)n(-c3ccc(C)c(C)c3)c(=O)c3c(C)c(C)sc32)cc1OC,-3%,2,3,4,5,.
O=C(NCc1cccc(Cl)c1)c1cccc(C(F)(F)F)c1,-2%,-9,2,-33*,1,-15
Cc1cc(C)nc(NS(=O)(=O)c2ccc(NC(=O)c3cc4c(=O)n5cccc(C)c5nc4n3C)cc2)n1,-3%,-8,1,3,3,-9
C/C(=N\NC(=O)Cn1nc(C)c(Br)c1C)c1cccs1,-13%,-2,1,11,-28,?
Cn1c(=O)n(CCCOc2ccc(Cl)cc2)c2ccccc21,-1%,-4,1,-13,-12,6
Cc1cc(NS(=O)(=O)c2ccc(NC(=O)Cc3ccc([N+](=O)[O-])cc3)cc2)nc(C)n1,0%,.,.,.,-6,-17
